ChEMBL document CHEMBL1961873, “Compounds: GSK PKIS; Assays: Nanosyn kinase panel” (2012)

Columns and labels:
[1] = molecular target: Serine/threonine-protein kinase pim-2 (Homo sapiens) (UniProt Q9P1W9); conditions: at 1 µM;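 note: each value is a mean of the inhibition measurements against the kinase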
[2] = molecular target: Serine/threonine-protein kinase pim-3 (Homo sapiens) (UniProt Q86V86); conditions: at 0.1 µM
[3] = molecular target: Serine/threonine-protein kinase pim-3 (Homo sapiens) (UniProt Q86V86); conditions: at 1 µM
[4] = molecular target: T1, MAP kinase-activated protein kinase 5 (Homo sapiens) (UniProt Q8IW41); conditions: at 0.1 µM
T1 sequence (whole entry): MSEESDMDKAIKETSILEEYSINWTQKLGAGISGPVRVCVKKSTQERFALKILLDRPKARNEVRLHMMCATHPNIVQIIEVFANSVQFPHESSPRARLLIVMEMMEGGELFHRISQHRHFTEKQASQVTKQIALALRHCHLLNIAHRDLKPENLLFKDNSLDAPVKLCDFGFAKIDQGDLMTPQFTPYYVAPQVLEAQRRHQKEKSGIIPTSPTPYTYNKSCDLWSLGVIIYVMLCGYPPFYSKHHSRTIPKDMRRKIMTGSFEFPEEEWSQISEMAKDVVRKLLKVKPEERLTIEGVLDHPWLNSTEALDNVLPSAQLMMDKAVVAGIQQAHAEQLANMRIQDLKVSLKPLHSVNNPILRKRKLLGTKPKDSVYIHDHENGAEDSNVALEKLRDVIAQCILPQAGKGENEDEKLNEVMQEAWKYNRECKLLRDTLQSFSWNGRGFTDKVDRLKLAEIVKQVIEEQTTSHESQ

[5] = molecular target: T1, MAP kinase-activated protein kinase 5 (Homo sapiens); conditions: at 1 µM
[6] = molecular target: Serine/threonine-protein kinase SIK1 (Homo sapiens) (UniProt P57059); conditions: at 0.1 µM
Chain of Serine/threonine-protein kinase SIK1 (Homo sapiens) (P57059 whole entry): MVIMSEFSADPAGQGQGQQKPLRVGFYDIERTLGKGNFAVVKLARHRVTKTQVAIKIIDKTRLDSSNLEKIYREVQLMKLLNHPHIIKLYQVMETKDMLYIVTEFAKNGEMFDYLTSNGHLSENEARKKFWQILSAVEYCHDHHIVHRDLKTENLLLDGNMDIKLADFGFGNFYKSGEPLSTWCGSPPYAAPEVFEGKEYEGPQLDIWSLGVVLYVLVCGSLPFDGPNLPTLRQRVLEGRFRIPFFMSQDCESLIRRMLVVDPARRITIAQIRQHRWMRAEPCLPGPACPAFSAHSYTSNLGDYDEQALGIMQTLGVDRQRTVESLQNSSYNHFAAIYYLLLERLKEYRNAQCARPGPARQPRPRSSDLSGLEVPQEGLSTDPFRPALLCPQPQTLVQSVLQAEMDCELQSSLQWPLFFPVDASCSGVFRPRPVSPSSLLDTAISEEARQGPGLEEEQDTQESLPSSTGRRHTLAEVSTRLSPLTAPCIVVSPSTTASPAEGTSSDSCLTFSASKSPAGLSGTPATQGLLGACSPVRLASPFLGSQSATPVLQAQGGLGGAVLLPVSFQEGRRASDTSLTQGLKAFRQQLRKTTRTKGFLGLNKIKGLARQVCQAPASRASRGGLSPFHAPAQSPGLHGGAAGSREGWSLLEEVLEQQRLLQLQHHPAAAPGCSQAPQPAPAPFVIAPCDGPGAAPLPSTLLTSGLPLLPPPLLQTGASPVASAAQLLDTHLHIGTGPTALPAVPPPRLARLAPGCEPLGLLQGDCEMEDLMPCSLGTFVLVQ

[7] = molecular target: Serine/threonine-protein kinase SIK1 (Homo sapiens) (UniProt P57059); conditions: at 1 µM
[8] = molecular target: Serine/threonine-protein kinase SIK2 (Homo sapiens) (UniProt Q9H0K1); conditions: at 0.1 µM
Chain of Serine/threonine-protein kinase SIK2 (Homo sapiens) (Q9H0K1 whole entry, looked up): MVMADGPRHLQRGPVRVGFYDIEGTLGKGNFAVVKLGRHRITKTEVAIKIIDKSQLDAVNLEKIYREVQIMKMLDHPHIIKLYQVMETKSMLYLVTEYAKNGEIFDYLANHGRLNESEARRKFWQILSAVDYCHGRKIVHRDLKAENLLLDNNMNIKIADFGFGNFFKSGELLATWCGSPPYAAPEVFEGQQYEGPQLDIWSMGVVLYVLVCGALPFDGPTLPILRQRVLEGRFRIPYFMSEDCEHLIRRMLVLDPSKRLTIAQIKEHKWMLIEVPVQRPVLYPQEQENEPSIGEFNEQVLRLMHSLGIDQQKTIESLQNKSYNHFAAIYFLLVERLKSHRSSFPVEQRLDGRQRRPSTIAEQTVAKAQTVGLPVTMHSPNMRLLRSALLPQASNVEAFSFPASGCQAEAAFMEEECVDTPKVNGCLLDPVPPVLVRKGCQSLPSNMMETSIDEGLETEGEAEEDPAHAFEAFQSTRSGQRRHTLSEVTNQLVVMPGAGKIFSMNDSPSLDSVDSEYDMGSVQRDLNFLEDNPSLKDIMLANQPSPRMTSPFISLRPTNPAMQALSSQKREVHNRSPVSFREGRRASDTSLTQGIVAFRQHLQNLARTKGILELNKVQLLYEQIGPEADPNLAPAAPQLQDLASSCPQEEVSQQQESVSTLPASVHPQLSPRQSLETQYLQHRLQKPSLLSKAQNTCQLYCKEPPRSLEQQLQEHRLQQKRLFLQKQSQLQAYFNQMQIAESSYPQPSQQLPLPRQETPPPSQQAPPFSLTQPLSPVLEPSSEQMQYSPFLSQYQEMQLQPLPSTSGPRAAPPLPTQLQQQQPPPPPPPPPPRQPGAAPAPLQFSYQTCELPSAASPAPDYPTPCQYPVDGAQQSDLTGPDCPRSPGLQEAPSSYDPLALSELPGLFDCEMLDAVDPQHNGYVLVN

[9] = molecular target: Serine/threonine-protein kinase SIK2 (Homo sapiens) (UniProt Q9H0K1); conditions: at 1 µM
[10] = molecular target: T2, Serine/threonine-protein kinase TBK1 (Homo sapiens) (UniProt Q9UHD2); conditions: at 0.1 µM;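 note: values are the mean TBK1 inhibition, taken from the GSK PKIS screening data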
T2 sequence (whole entry): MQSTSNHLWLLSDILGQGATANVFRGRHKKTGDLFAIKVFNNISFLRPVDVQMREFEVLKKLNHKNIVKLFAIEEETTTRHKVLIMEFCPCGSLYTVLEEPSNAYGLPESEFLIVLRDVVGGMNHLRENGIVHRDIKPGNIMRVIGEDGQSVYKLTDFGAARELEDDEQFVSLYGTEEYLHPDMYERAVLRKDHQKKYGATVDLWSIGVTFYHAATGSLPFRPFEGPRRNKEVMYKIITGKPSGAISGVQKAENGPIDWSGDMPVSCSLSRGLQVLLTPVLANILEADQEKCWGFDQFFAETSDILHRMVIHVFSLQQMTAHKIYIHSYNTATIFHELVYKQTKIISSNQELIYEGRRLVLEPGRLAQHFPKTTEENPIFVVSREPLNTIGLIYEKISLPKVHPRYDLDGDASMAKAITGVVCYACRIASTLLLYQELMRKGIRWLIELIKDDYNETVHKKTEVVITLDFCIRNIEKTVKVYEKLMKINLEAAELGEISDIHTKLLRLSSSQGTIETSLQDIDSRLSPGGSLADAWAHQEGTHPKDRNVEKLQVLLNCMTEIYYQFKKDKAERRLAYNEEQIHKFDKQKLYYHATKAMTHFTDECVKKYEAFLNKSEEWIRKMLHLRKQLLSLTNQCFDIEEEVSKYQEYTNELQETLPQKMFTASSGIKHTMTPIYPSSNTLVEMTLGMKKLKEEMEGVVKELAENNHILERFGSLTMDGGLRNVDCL

Chain of Serine/threonine-protein kinase pim-2 (Homo sapiens) (Q9P1W9 whole entry, looked up): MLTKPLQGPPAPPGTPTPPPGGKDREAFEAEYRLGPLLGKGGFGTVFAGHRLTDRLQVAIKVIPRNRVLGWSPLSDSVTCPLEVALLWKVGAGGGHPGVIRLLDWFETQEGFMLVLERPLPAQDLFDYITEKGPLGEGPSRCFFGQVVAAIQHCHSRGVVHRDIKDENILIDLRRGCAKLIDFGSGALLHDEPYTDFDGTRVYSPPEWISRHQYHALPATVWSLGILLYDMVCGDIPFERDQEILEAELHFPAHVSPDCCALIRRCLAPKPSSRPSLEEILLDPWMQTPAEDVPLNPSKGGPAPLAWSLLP

O=S(=O)(CCNCc1ccc(-c2ccc3ncnc(Nc4ccc(OCc5cccc(F)c5)c(Cl)c4)c3c2)o1)c1ccccc1
inhibition [1]: 0.58%
inhibition [2]: -0.16%
inhibition [3]: 1.33%
inhibition [4]: 2.07%
inhibition [5]: 2.09%
inhibition [6]: 3.17%
inhibition [7]: 9.64%
inhibition [8]: 2.1%
inhibition [9]: 6.58%
inhibition [10]: 4.82%

COc1ccc(-c2cc3c(N)ncnc3o2)cc1
inhibition [1]: 2.23%
inhibition [2]: 1.44%
inhibition [3]: 6.86%
inhibition [4]: -0.43%
inhibition [5]: -0.51%
inhibition [6]: -3.64%
inhibition [7]: 12%
inhibition [8]: 5.43%
inhibition [9]: 7.33%
inhibition [10]: 0.41%

COc1cccc(-n2ncc3c(N/N=C/c4ccc(F)cc4)ncnc32)c1
inhibition [1]: 0.1%
inhibition [2]: 0.77%
inhibition [3]: 0.03%
inhibition [4]: 1.85%
inhibition [5]: 2.88%
inhibition [6]: 9.59%
inhibition [7]: 14%
inhibition [8]: 6.43%
inhibition [9]: 13.7%
inhibition [10]: 2.42%

COC(=O)c1sc(-n2cnc3cc(OC)c(OC)cc32)cc1OCc1ccccc1C(F)(F)F
inhibition [1]: -0.34%
inhibition [2]: -1.72%
inhibition [3]: -2.84%
inhibition [4]: 2.02%
inhibition [5]: -0.15%
inhibition [6]: 6.13%
inhibition [7]: 24.6%
inhibition [8]: 5.85%
inhibition [9]: 15.2%
inhibition [10]: 3.44%

COc1cccc(-c2c[nH]c3c(N/N=C/c4ccncc4)ncnc23)c1
inhibition [1]: 1.1%
inhibition [2]: 0.71%
inhibition [3]: 2.78%
inhibition [4]: 0.16%
inhibition [5]: -1.66%
inhibition [6]: 10.7%
inhibition [7]: 48.9%
inhibition [8]: 28.6%
inhibition [9]: 67.4%
inhibition [10]: 3.26%

COc1cc2ncn(-c3cc(OCc4ccccc4C(F)(F)F)c(C(=O)N(C)C)s3)c2cc1OC
inhibition [1]: 0.27%
inhibition [2]: -0.34%
inhibition [3]: 0.56%
inhibition [4]: 0.07%
inhibition [5]: 0.04%
inhibition [6]: 2.6%
inhibition [7]: 15.2%
inhibition [8]: 4.39%
inhibition [9]: 9.54%
inhibition [10]: 2.13%

CNC(=O)c1cc(-c2ccc(F)cc2)cc(-c2ccc(S(=O)(=O)N3CCCC3)cc2)c1N
inhibition [1]: 0.43%
inhibition [2]: -1.52%
inhibition [3]: -0.11%
inhibition [4]: 0.53%
inhibition [5]: 0.97%
inhibition [6]: 6.18%
inhibition [7]: 6.6%
inhibition [8]: 3.18%
inhibition [9]: 5.07%
inhibition [10]: 0.38%

FC(F)(F)c1cccc(-c2nn3ncccc3c2-c2ccnc(Nc3ccc4c(c3)OCCO4)n2)c1
inhibition [1]: 0.66%
inhibition [2]: -1.58%
inhibition [3]: -2.3%
inhibition [4]: 0.49%
inhibition [5]: -0.29%
inhibition [6]: 3.06%
inhibition [7]: 6.62%
inhibition [8]: 3.42%
inhibition [9]: 6.02%
inhibition [10]: 0.3%

NS(=O)(=O)c1ccc(Nc2ncc(-c3ccccc3)o2)cc1
inhibition [1]: 0.32%
inhibition [2]: -0.13%
inhibition [3]: 0.88%
inhibition [4]: 1.46%
inhibition [5]: 1.61%
inhibition [6]: 6.09%
inhibition [7]: 9.25%
inhibition [8]: 6.43%
inhibition [9]: 18.9%
inhibition [10]: 3.13%

CCc1nn2ncccc2c1-c1ccnc(NC2CC2)n1
inhibition [1]: 1.22%
inhibition [2]: 0.67%
inhibition [3]: 4.22%
inhibition [4]: 0.66%
inhibition [5]: 1.12%
inhibition [6]: 0.6%
inhibition [7]: 7.84%
inhibition [8]: 0.42%
inhibition [9]: 2.21%
inhibition [10]: 2.11%

CCN1CCC(CC(=O)Nc2n[nH]c3nnc(-c4cccc(F)c4F)cc23)CC1
inhibition [1]: 1.56%
inhibition [2]: 1.76%
inhibition [3]: 2.5%
inhibition [4]: 1.08%
inhibition [5]: 1.15%
inhibition [6]: 4.85%
inhibition [7]: 5.87%
inhibition [8]: -1.82%
inhibition [9]: 1.81%
inhibition [10]: 1.12%

CCN(CC)S(=O)(=O)c1ccc(OC)c(Nc2ncc(-c3ccccc3)o2)c1
inhibition [1]: 0.18%
inhibition [2]: 2.06%
inhibition [3]: 3.12%
inhibition [4]: 0.51%
inhibition [5]: 0.24%
inhibition [6]: 1.24%
inhibition [7]: 6.72%
inhibition [8]: 3.3%
inhibition [9]: 2.83%
inhibition [10]: 1.32%

COc1ccc2c(-c3ccnc(Nc4cccc(OC(F)(F)F)c4)n3)cnn2n1
inhibition [1]: 0.02%
inhibition [2]: 0.74%
inhibition [3]: 1.07%
inhibition [4]: 1.98%
inhibition [5]: 3.27%
inhibition [6]: 7.04%
inhibition [7]: 12.8%
inhibition [8]: 9.16%
inhibition [9]: 12.1%
inhibition [10]: 7.22%

Fc1cccc(COc2ccc(Nc3ncnc4sc(-c5ccco5)cc34)cc2Cl)c1
inhibition [1]: 0.73%
inhibition [2]: -1.54%
inhibition [3]: -0.36%
inhibition [4]: 0.95%
inhibition [5]: 1.47%
inhibition [6]: 2.24%
inhibition [7]: 9.68%
inhibition [8]: 3.95%
inhibition [9]: 5.81%
inhibition [10]: 0.55%

c1ccc(COc2ccc(Nc3ncnc4ccc(-c5ccco5)cc34)cc2)cc1
inhibition [1]: 1.2%
inhibition [2]: -0.14%
inhibition [3]: 0.8%
inhibition [4]: 0.38%
inhibition [5]: 0.36%
inhibition [6]: 1.4%
inhibition [7]: 7.46%
inhibition [8]: -3.82%
inhibition [9]: 1.35%
inhibition [10]: -0.27%

COc1ccc2[nH]c3c4[nH]c5ccc(OC)cc5c4c4c(c3c2c1)C(=O)NC4=O
inhibition [1]: 68.3%
inhibition [2]: 66.7%
inhibition [3]: 82.7%
inhibition [4]: 2.48%
inhibition [5]: 8.8%
inhibition [6]: 26.9%
inhibition [7]: 77.2%
inhibition [8]: 56.4%
inhibition [9]: 78.2%
inhibition [10]: 10.9%

NS(=O)(=O)c1ccc(N/N=C2\C(=O)Nc3ccc4ncccc4c32)cc1
inhibition [1]: 9.88%
inhibition [2]: 1.09%
inhibition [3]: 12.5%
inhibition [4]: 1.52%
inhibition [5]: 8.94%
inhibition [6]: 2.74%
inhibition [7]: 31.3%
inhibition [8]: -0.54%
inhibition [9]: 31.6%
inhibition [10]: 7.16%

Cc1ccc(O)cc1Nc1ccnc2cc(-c3ccccn3)ccc12
inhibition [1]: 1.15%
inhibition [2]: -0.3%
inhibition [3]: -0.17%
inhibition [4]: 1.2%
inhibition [5]: 0.39%
inhibition [6]: 14.9%
inhibition [7]: 48.6%
inhibition [8]: 6.77%
inhibition [9]: 23.9%
inhibition [10]: 2.89%

CCCN1CCC(c2ccc(Nc3nc(Nc4cc(F)ccc4C(N)=O)c4cc[nH]c4n3)c(OC)c2)CC1
inhibition [1]: 13.3%
inhibition [2]: 8.07%
inhibition [3]: 49.4%
inhibition [4]: 6.44%
inhibition [5]: 40.9%
inhibition [6]: 10.1%
inhibition [7]: 14.7%
inhibition [8]: 10.9%
inhibition [9]: 11.7%
inhibition [10]: 0.75%

Cc1ccc2c(-c3ccnc(Nc4ccccc4)n3)c(-c3ccc(F)cc3)nn2n1
inhibition [1]: 0.72%
inhibition [2]: -1.46%
inhibition [3]: -3.61%
inhibition [4]: 0.87%
inhibition [5]: -0.35%
inhibition [6]: 1.9%
inhibition [7]: 24.1%
inhibition [8]: 13.3%
inhibition [9]: 33.2%
inhibition [10]: 1.85%
